Assay results from PubChem BioAssay (NCI).
Compounds without any hit were thinned out: in the full panel of roughly 79,000, 15% have a hit. Cut-off read from the data, not from the text of the source: active = growth inhibition above about 70%; inactive = the rest.

How the values were obtained:
[1] = NCI Yeast Anticancer Drug Screen. Data for the rad50 strain (AID 155);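 note: 0% = growth of vehicle-only cultures of the same strain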; settings: S. cerevisiae rad50 strain growth inhibition; at 50.0 µM; stronger effect = higher value
In short: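 Inhibition values express reduced yeast growth in compound-treated cultures relative to vehicle-treated controls.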

[2] = NCI Yeast Anticancer Drug Screen. Data for the mec2-1 strain (AID 157); settings: S. cerevisiae mec2-1 strain, at 50.0 µM, stronger effect = higher value
In short: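 Test agents were screened against the mec2-1 yeast strain, with defined DNA repair or cell cycle alteration. Growth was scored as inhibition against vehicle-only controls.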

[3] = NCI Yeast Anticancer Drug Screen. Data for the sgs1 mgt1 strain (AID 161);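 note: 0% = growth of cultures given vehicle only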; settings: S. cerevisiae sgs1 mgt1 strain, at 50.0 µM, stronger effect = higher value
In short: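 Genetically altered yeast, compound exposure, growth inhibition relative to vehicle.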

[4] = NCI Yeast Anticancer Drug Screen. Data for the cln2 rad14 strain (AID 165);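 note: 0% = growth equal to vehicle treated cultures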; settings: S. cerevisiae cln2 rad14 strain, at 50.0 µM, stronger effect = higher value
In short: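 Growth of compound-exposed yeast (cln2 rad14 genotype) measured and expressed as inhibition relative to vehicle.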

[5] = NCI Yeast Anticancer Drug Screen. Data for the bub3 strain (AID 167); settings: S. cerevisiae bub3 mutant strain, at 50.0 µM, stronger effect = higher value
In short: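 Steps: expose the mutant yeast strain to compound; grow alongside vehicle-treated cultures; measure growth; express inhibition against the vehicle cultures.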

[6] = NCI Yeast Anticancer Drug Screen. Data for the mlh1 rad18 strain (AID 175); settings: S. cerevisiae mlh1 rad18 strain growth inhibition; at 50.0 µM; stronger effect = higher value
In short: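 In this whole-cell yeast screen, a strain with altered DNA damage repair is challenged with compound, and its growth is measured against matched vehicle-treated controls.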

Measured: growth inhibition

[O-][n+]1ccccc1Cl
inactive: [1] 8.05% | [2] 9.9% | [3] 10.2% | [4] -14.4% | [5] 6.85% | [6] 16.4%

O=C(O)c1sccc1-c1cccc2ccccc12
inactive: [1] 0.5% | [2] 18.6% | [3] 10.9% | [4] -13.3% | [5] -15.6% | [6] -11.8%

O=C(NN1C(=O)CSC1c1ccccc1F)c1ccncc1 (configuration not stated)
inactive: [1] 11.2% | [2] 6.25% | [3] 21.6% | [4] 7.7% | [5] 11.9% | [6] 19.5%

CCCC(=O)C(C)C(=O)CC (configuration not stated)
inactive: [1] -52.1% | [2] -26.9% | [3] -15.7% | [4] 4.3% | [5] -6.8% | [6] 0.5%

CC[P+]1(c2ccccc2)[C@@H](C)CC[C@@H]1C
inactive: [1] 15.1% | [2] 7.45% | [3] 12.6% | [4] 8.1% | [5] 3.75% | [6] 37.7%

Cc1ccc(OC/C=C/c2ccc([N+](=O)[O-])cc2)cc1
inactive: [1] -1.45% | [2] -9.3% | [3] -7.4% | [4] -58.8% | [5] -4.55% | [6] -19.2%

CCCOC(=O)c1ccnc(C(=O)OCCC)c1
inactive: [1] 4.85% | [2] 4.85% | [3] -1.2% | [4] -16.2% | [5] -9.9% | [6] -13.6%

O=C1c2sccc2[C@H](NC(=O)C(F)(F)F)[C@@H]1Cl
inactive: [1] 4.5% | [2] 3.45% | [3] 1.1% | [4] 25.1% | [5] 7.25% | [6] 18.6%

CN(C)c1nnnn1-c1ccccc1
inactive: [1] 5.15% | [2] 5.05% | [3] 12.3% | [4] -21.9% | [5] 9.5% | [6] 0.45%

Cc1ccc(NC(=O)OCC(F)(F)F)cc1NC(=O)OCC(F)(F)F
inactive: [1] 1.9% | [2] 29.3% | [3] 26.1% | [4] -0.9% | [5] 16.8% | [6] 1.95%

CC(O)CNc1ncnc2ccccc12 (configuration not stated)
inactive: [1] -13.5% | [2] -12.2% | [3] -3.15% | [4] -5.1% | [5] 9.15% | [6] 4.05%

COc1cc2c(c(OC)c1OC)-c1ccc(S(C)(=O)=O)c(=O)cc1[C@@H](NC(C)=O)CC2
inactive: [1] 3.25% | [2] -7.1% | [3] 3.2% | [4] 4.7% | [5] -35% | [6] -44.4%

CC(C)[Si]1(C(C)C)OCC2OC(n3c(C(=O)c4ccccc4)cc(=O)[nH]c3=O)CC2O[Si](C(C)C)(C(C)C)O1 (configuration not stated)
inactive: [1] -2.2% | [2] 5.7% | [3] 17.5% | [4] 24.4% | [5] 17.9% | [6] 6.35%

O=C(NC(=S)Nc1ccc(S(=O)(=O)c2ccc(NC(=S)NC(=O)c3ccccc3)cc2)cc1)c1ccccc1
inactive: [1] -28.5% | [2] -32.6% | [3] -7.8% | [4] 8.75% | [5] -32.1% | [6] -12.6%

COC(OC)C1(CCc2ccccc2)NC(=O)N(C)C1=O (configuration not stated)
inactive: [1] -17.4% | [2] 2.2% | [3] 5.6% | [4] -19.9% | [5] 25.6% | [6] -0.65%

Nc1ncc2c(n1)-c1ccccc1OC2N1CCOCC1 (configuration not stated)
inactive: [1] 28% | [2] 2.15% | [3] -0.45% | [4] 2% | [5] -22.6% | [6] -7.8%

COc1ccc2c(c1)N(S(=O)(=O)c1ccc(C)cc1)C[C@@H]1c3cc(O)c(OCc4ccccc4)cc3O[C@H]21
inactive: [1] -8.95% | [2] 7.9% | [3] -7.8% | [4] -6.8% | [5] 2.4% | [6] 15.6%

Cc1ccsc1C(=O)c1ccccc1[N+](=O)[O-]
inactive: [1] -3.65% | [2] -13.3% | [3] -6.7% | [4] -20.8% | [5] -7.35% | [6] 6.25%

CC(N)(C(=O)O)c1ccccc1 (configuration not stated)
inactive: [1] -2.45% | [2] -2.45% | [3] 18.6% | [4] -25.2% | [5] -13.9% | [6] -21.4%

CCCCCCC(C(=O)OCC)(C(=O)OCC)c1ccccc1
inactive: [1] -10.8% | [2] -16.1% | [3] 1.15% | [4] -31.1% | [5] 37.9% | [6] -6.2%

CC(=O)OCC1OC(Nc2[nH]c(=O)n(C)c(=O)c2C(=O)CCl)C(OC(C)=O)C(OC(C)=O)C1OC(C)=O (configuration not stated)
inactive: [1] 5.15% | [2] 18.5% | [3] 2.45% | [4] -2.55% | [5] -3.8% | [6] -4.15%

[O-]c1c[n+](-c2cc(Cl)ccc2Cl)no1
inactive: [1] 11.2% | [2] 2.9% | [3] -3.4% | [4] 4.8% | [5] -1.4% | [6] 2.55%

Cc1ccc(NC(=S)NC(=O)c2cccc([N+](=O)[O-])c2)cc1C
inactive: [1] 1.8% | [2] 15.5% | [3] 14.5% | [4] -26.7% | [5] 0.6% | [6] 11.7%

CCOC(=O)Nc1c2ccccc2c(NC(=O)OCC)c2cc(Cl)ccc12
inactive: [1] 4.2% | [2] -1.75% | [3] 3.75% | [4] 3.25% | [5] 2.85% | [6] 19.8%

CCc1cccc(C(=O)NCCN(C)C)c1[N+](=O)[O-]
inactive: [1] -10.4% | [2] -17.9% | [3] -12.2% | [4] 22% | [5] -11.9% | [6] -5%

Brc1cccc(CCOCc2ccccc2)c1
inactive: [1] 8.45% | [2] -11.6% | [3] -4.3% | [4] 2.05% | [5] 0.5% | [6] -3.9%

COc1ccc2c(=O)c(O)c(-c3ccccc3)oc2c1
inactive: [1] 22.8% | [2] -18.9% | [3] 42.5% | [4] 10.4% | [5] 15.2% | [6] 8.25%

CCCCCCCCn1nnnc1C(F)(F)F
inactive: [1] -3.1% | [2] 8.45% | [3] 6.75% | [4] -15.1% | [5] 1.45% | [6] -0.45%

CCCCCCCCCCCCCCCCCCNC(=O)Nc1ccccc1
inactive: [1] 3.1% | [2] 7.05% | [3] -2.75% | [4] -7.65% | [5] -4.05% | [6] 15.3%

O=C1COc2cc(O)cc(O)c21
inactive: [1] 9.8% | [2] 3.7% | [3] 7.85% | [4] 3.9% | [5] 19.5% | [6] 7.75%

CC1=C(c2ccc(C)cc2)NC(=S)C(C)C(c2ccc(C)cc2)=N1 (configuration not stated)
inactive: [1] -11.2% | [2] -24.6% | [3] 15.3% | [4] 8.15% | [5] 0.95% | [6] 19.8%

CC(I)CNC1=NCC(=O)N1 (configuration not stated)
inactive: [1] -8.6% | [2] 5.9% | [3] -9.9% | [4] -21.1% | [5] 13.1% | [6] 13%

CCSc1nc(COC(=O)NC)c(COC(=O)NC)n1C
inactive: [1] 4.9% | [2] -4.25% | [3] 8.25% | [4] -4.15% | [5] 10.7% | [6] 3.65%

O=C(O)C1CC[N-]CC1.O=C(O)C1CC[N-]CC1.[NH2-].[NH2-].[Pt+4]
inactive: [1] -5.4% | [2] 14.8% | [3] 2.2% | [4] 12.7% | [5] 2.6% | [6] 18.4%

O=[S@@]1Nc2cc3ccccc3cc2S1
inactive: [1] 23.2% | [2] -3.35% | [3] 17.6% | [4] 17.1% | [5] -14.9% | [6] 39.2%

CC12CCCCC1C1=C(CCCC1)CC2 (configuration not stated)
inactive: [1] -4.1% | [2] -4.95% | [3] -5.35% | [4] 9.4% | [5] 6.7% | [6] -17.6%

O=C(NCCCCCCNC(=O)c1cc(-c2ccccc2)nc2ccccc12)c1cc(-c2ccccc2)nc2ccccc12
inactive: [1] -33% | [2] -18% | [3] -42.6% | [4] -17.4% | [5] -27.3% | [6] -17.4%

N#CN(Cc1ccccc1)Cc1ccccc1
inactive: [1] -1.25% | [2] 23.7% | [3] 7.75% | [4] 0.6% | [5] 10.7% | [6] 4%

COc1ccc2c(c1)CCC1=C2CC2C(=O)C1(C)CCC2(C)OC(C)=O (configuration not stated)
inactive: [1] -4.35% | [2] -11.1% | [3] -1.3% | [4] -40.5% | [5] 10.1% | [6] -14.2%

Cc1cccc(/C=N\N=C\c2cccc(C)n2)n1
inactive: [1] 3.9% | [2] -10.2% | [3] -3.25% | [4] -3% | [5] -1.45% | [6] 23.3%

CCN(CC)CC(c1ccccc1)C(C)(O)c1ccccc1 (configuration not stated)
inactive: [1] -2% | [2] -10.1% | [3] -8% | [4] 10.9% | [5] 27.4% | [6] -22.4%

CCOC(=O)/C(C#N)=C/c1ccc(-c2cc(C(F)(F)F)cc(C(F)(F)F)c2)o1
inactive: [1] -17.9% | [2] -7% | [3] -8% | [4] -15.4% | [5] -2.5% | [6] -0.8%
